Among the data in PubChem BioAssay (NCI) are growth values, retold here.

Structures are written as SMILES. Compounds without any hit were thinned out: in the full panel of roughly 83,000, 20% have a hit.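 Results are percent growth after 48 hours of single-concentration exposure. 100 means growth as in untreated cells, lower positive values show inhibition; negative values down to -100 show cell death.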 Values without a mark were called inactive. The source made the active and inactive calls. How the source made its calls: active means growth percent below 10; inactive means the rest.

Among the test systems are T-47D breast; MDA-MB-435 melanoma; MCF7 breast; HCT-116 colon; HCC-2998 colon; KM12 colon; MDA-MB-468 breast; SW-620 colon.
What all share (assay): NCI-60 one-dose screen, 48 h (100 = growth as untreated, 0 = no growth, -100 = all killed)
Holding throughout (settings): 10 µM unless noted

As for `COc1c(F)ccc(C(=O)Nc2ccc3nc(NC(=O)C4CCCN(S(=O)(=O)c5ccc(C(C)(C)C)cc5)C4)sc3c2)c1F` (stereo unspecified), the growth was 42.5% with T-47D breast; 76.7% in the experiment with MDA-MB-435 melanoma; 41.5% in the experiment with MCF7 breast; 58.3% with HCT-116 colon; 84.8% in the experiment on HCC-2998 colon; 68.4% in the experiment on KM12 colon. Moreover, the growth in the experiment with MDA-MB-468 breast was 86.7%.

As to `ClC(Cn1ncc2c(Nc3cccc(Br)c3)nc(SCCN3CCOCC3)nc21)c1ccc(Br)cc1` (stereo unspecified), the growth with T-47D breast was -2.99% (active); with MDA-MB-435 melanoma it was -4.97% (active); in the experiment on SW-620 colon it was -32.1% (active); in the experiment on MCF7 breast, -5.44% (active); with HCT-116 colon it was 6.22% (active); with HCC-2998 colon, 3.46% (active). Moreover, the growth in the experiment with KM12 colon is -20% (active); in the experiment on MDA-MB-468 breast it was -18% (active).

Consider `Fc1ccc(F)c(CNc2nc(SCCN3CCOCC3)nc3c2cnn3CC(Cl)c2ccc(Br)cc2)c1` (stereo unspecified), for which the growth in the experiment with T-47D breast is 10.8%; with MDA-MB-435 melanoma, -13.3% (active); in the experiment on SW-620 colon, -3.05% (active); in the experiment with MCF7 breast, 2.55% (active); with HCT-116 colon it was 16.8%; in the experiment with HCC-2998 colon, 24.7%. Further, the growth with KM12 colon was 4.2% (active); with MDA-MB-468 breast it was -22.9% (active).

For `Nc1cc(-c2c[nH]c3ccc(Cl)cc23)nc2cc(-c3c[nH]c4ccccc34)nn12`, the growth is -5.16% (active) in the experiment on T-47D breast; -51% (active) in the experiment with MDA-MB-435 melanoma; -79.6% (active) with SW-620 colon; -68.3% (active) in the experiment with MCF7 breast; -83.9% (active) with HCT-116 colon; -81.2% (active) with HCC-2998 colon. Also, the growth is -70.5% (active) with KM12 colon and -72.3% (active) with MDA-MB-468 breast.

Take `Cn1cc(-c2cc3nc(-c4c[nH]c5ccccc45)cc(N)n3n2)c2ccccc21`: the growth was -69.4% (active) in the experiment on T-47D breast; -81.8% (active) in the experiment with MDA-MB-435 melanoma; -77.1% (active) with SW-620 colon; -74.2% (active) in the experiment on HCT-116 colon; -78.2% (active) in the experiment with HCC-2998 colon; -33.9% (active) in the experiment with KM12 colon. In the experiment on MDA-MB-468 breast, the growth was -53.9% (active).

On to `COc1cc(NC(=O)C(C)C)ccc1C(=O)NC(=S)Nc1ccc(S(N)(=O)=O)cc1`, for which the growth in the experiment on T-47D breast is 99.5%; in the experiment with MDA-MB-435 melanoma it was 106%; in the experiment on SW-620 colon it was 107%; in the experiment on MCF7 breast it was 101%; in the experiment on HCT-116 colon it was 106%; with HCC-2998 colon, 116%. The growth in the experiment with KM12 colon is 100%; in the experiment with MDA-MB-468 breast, 123%.

Take `COc1ccc(-c2cc(C(=O)N=Nc3c(O)[nH]c4ccc(Cl)cc34)c3ccccc3n2)cc1OC`: the growth with T-47D breast is 106%; in the experiment with MDA-MB-435 melanoma, 119%; in the experiment with SW-620 colon, 103%; with MCF7 breast it was 87.8%; in the experiment on HCT-116 colon it was 101%; in the experiment on HCC-2998 colon, 109%. Besides, the growth with KM12 colon was 101%; with MDA-MB-468 breast, 98.9%.

As for `CCC1(OC(=O)c2ccccc2SSCCOC(=O)CCCCC2SCC3NC(=O)NC32)C(=O)OCc2c1cc1n(c2=O)Cc2cc3ccccc3nc2-1` (stereo unspecified), the growth was 33.7% in the experiment on T-47D breast; 70.1% in the experiment on MDA-MB-435 melanoma; 51.5% in the experiment on SW-620 colon; 26.5% in the experiment on MCF7 breast; 53.8% with HCT-116 colon; 78.7% in the experiment with HCC-2998 colon. The growth in the experiment on KM12 colon is 79%; with MDA-MB-468 breast, -12.1% (active).

For `COc1ccc2c(c1)c(-c1cc(N)n3nc(-c4c[nH]c5ccccc45)cc3n1)cn2C`, the growth was -63.5% (active) with T-47D breast; -74% (active) in the experiment on MDA-MB-435 melanoma; -89.5% (active) in the experiment with SW-620 colon; -72% (active) with MCF7 breast; -85.9% (active) with HCT-116 colon; -80.6% (active) with HCC-2998 colon. For the same compound, the growth was -74.8% (active) in the experiment on KM12 colon and -73.8% (active) in the experiment on MDA-MB-468 breast.

Turning to `CN1C(=O)/C(=C\C(=O)c2cc3ccccc3oc2=O)c2ccccc21`, the growth was 67.4% with T-47D breast; 85.4% with MDA-MB-435 melanoma; 27.1% with SW-620 colon; 46.5% in the experiment on MCF7 breast; 52.6% with HCT-116 colon; 74.2% in the experiment on HCC-2998 colon. Besides, the growth with KM12 colon was 85.1%; in the experiment with MDA-MB-468 breast it was 28.8%.

`O=C(OCCOCCO)N(c1cccc(Br)c1)c1nc(SCCN2CCOCC2)nc2c1cnn2CC(Cl)c1ccc(Br)cc1` (stereo unspecified): the growth in the experiment on T-47D breast is 13.6%; in the experiment with MDA-MB-435 melanoma it was 9.72% (active); with SW-620 colon, 17.8%; in the experiment with HCT-116 colon, 10.8%; with HCC-2998 colon it was 12%; in the experiment with KM12 colon it was -8.97% (active). Also, the growth in the experiment with MDA-MB-468 breast is -2.54% (active).

As to `COc1cccc(C(N)=Nc2ccc(OCCCCCCCCn3cncn3)cc2)c1`, the growth in the experiment with T-47D breast was 52%; with SW-620 colon, 21.2%; in the experiment on MCF7 breast it was 18.3%; in the experiment on HCT-116 colon, 12.5%; with HCC-2998 colon, 23.4%; in the experiment with MDA-MB-468 breast it was 24.8%.

Regarding `COC(=O)c1cc(C(=O)CBr)n2c1ccc1c3ccccc3ccc12`, the growth was 57.7% in the experiment on T-47D breast; 74.9% in the experiment on MDA-MB-435 melanoma; 55.4% in the experiment with SW-620 colon; 6.75% (active) in the experiment with MCF7 breast; 35.6% with HCT-116 colon; 62.5% in the experiment on HCC-2998 colon. Moreover, the growth with KM12 colon is 84%; in the experiment with MDA-MB-468 breast, 48.8%.

Regarding `Cc1cc(N=C(N)c2ccccc2)ccc1OCCCCCCCCn1ccnc1`, the growth in the experiment with T-47D breast was 26.4%; in the experiment on SW-620 colon it was 20%; in the experiment on MCF7 breast, -4.6% (active); in the experiment with HCT-116 colon, 11.4%; with HCC-2998 colon, -32.6% (active); in the experiment on MDA-MB-468 breast it was 2.88% (active).

As to `CC(=O)Nc1ccc(S(=O)(=O)Nc2ccc(-c3ccc4c(c3)NC(=O)/C4=C\c3ccc[nH]3)cc2)cc1`, the growth is 20.7% with T-47D breast; 99.7% in the experiment on MDA-MB-435 melanoma; 87.1% in the experiment with HCT-116 colon; 96.9% in the experiment on HCC-2998 colon; 51.6% in the experiment on KM12 colon; -7.1% (active) with MDA-MB-468 breast.

For the compound `CCCCNc1ccc2c3c(cccc13)C(=O)N(NCC(O)COc1ccc3c(C)cc(=O)oc3c1)C2=O` (stereo unspecified), the growth in the experiment on T-47D breast was 80.8%; in the experiment on MDA-MB-435 melanoma, 72.2%; in the experiment on MCF7 breast, 64.6%; in the experiment on HCT-116 colon, 91.9%; in the experiment with HCC-2998 colon, 104%; in the experiment on KM12 colon it was 85.7%. Moreover, the growth in the experiment on MDA-MB-468 breast was 68.8%.

In the case of `Fc1cccc(CNc2nc(SCCN3CCOCC3)nc3c2cnn3CC(Cl)c2ccc(Br)cc2)c1` (stereo unspecified), the growth with T-47D breast is 1.04% (active); with MDA-MB-435 melanoma, 10.6%; in the experiment on SW-620 colon, -38.2% (active); with MCF7 breast, 7.42% (active); with HCT-116 colon, 18.4%; in the experiment with HCC-2998 colon, 12.2%. In addition, the growth was 8.48% (active) in the experiment on KM12 colon and 3.38% (active) in the experiment on MDA-MB-468 breast.
